An excerpt weighted towards active compounds, which were near 1% of everything screened.
Mtb BioA inh – inhibitors of Mycobacterium tuberculosis BioA enzyme; purified M. tuberculosis BioA enzyme, plate reader; inhibition, % at 9.99 µM; hit rate 0.096% among 360,000; in the data active = inhibition above about 40%
MazEF act – MazEF (E. coli) toxin RNase activation; activation, % at 20 µM; hit rate 0.32% among 350,000; FAM/BHQ RNA-DNA oligo cleavage fluorescence, 5 h; P0AE70; AID 504720; in the data active = activation above about 50%
Target sequence (P0AE70 whole entry, looked up): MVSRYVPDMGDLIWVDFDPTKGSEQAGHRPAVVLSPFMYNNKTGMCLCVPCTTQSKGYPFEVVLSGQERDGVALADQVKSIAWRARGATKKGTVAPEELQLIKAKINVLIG
Yp Topo-I inh – inhibitors of Yersinia pestis topoisomerase I. Y. pestis Topo-I cleavage product accumulation, plate reader. activity, % at 10 µM. hit rate 0.064% among 360,000. AID 504884; in the data active = activity above about 50%, passing the limit was not always enough
FadD28 FP inh – inhibitors of Mycobacterium tuberculosis FadD28 bisubstrate binding. FadD28 bisubstrate probe binding, fluorescence polarization. inhibition, % at 12.5 µM. hit rate 0.22% among 360,000; in the data active = inhibition above about 8.5%, passing the limit was not always enough
TcdB GH inh – TcdB glycohydrolase inhibition | TcdB glycohydrolase enzymatic assay, plate reader | inhibition, % at 9.99 µM | hit rate 0.24% among 350,000; in the data active = inhibition above about 10%
DUSP3 inh – blocks human VHR1 dual specificity phosphatase; P51452; recombinant VHR phosphatase, pNPP absorbance; inhibition, % at 13.3 µM; hit rate 0.52% among 290,000; AID 1654; in the data active = inhibition above about 50%
Target sequence (P51452 whole entry, looked up): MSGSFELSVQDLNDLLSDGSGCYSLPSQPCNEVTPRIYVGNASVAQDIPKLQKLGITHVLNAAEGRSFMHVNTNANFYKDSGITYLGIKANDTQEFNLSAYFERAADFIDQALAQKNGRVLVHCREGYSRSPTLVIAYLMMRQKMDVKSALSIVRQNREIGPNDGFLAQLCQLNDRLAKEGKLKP
* = called active by the depositor; x = no result shown; + = active, no number.

SMILES	Mtb BioA inh	MazEF act	Yp Topo-I inh	FadD28 FP inh	TcdB GH inh	DUSP3 inh
C=CCOc1cccc(C2C(C(=O)c3cc4ccccc4o3)=C(O)C(=O)N2c2cc(C)on2)c1 (stereo not given)	0.1	6.5	68.8*	-0.5	0.8	1.6
O=C(C[C@H]1C=C[C@H](NC(=O)c2ccccc2)[C@H](CO)O1)NCc1ccc(Oc2ccccc2)cc1	x	x	x	x	0.1	x
C[C@H](CO)N1C[C@H](C)[C@H](CN(C)Cc2ccc(Oc3ccccc3)cc2)Oc2cc(-c3ccncc3)ccc2S1(=O)=O	-2.2	x	x	x	17.2*	x
CCS(=O)(=O)N1CC2(C1)[C@H](c1ccccc1)[C@H](CO)N2CCC(F)(F)F	x	x	x	x	0.0	x
CCCNC(=O)N[C@H]1C=C[C@H](CC(=O)NC2CCC2)O[C@H]1CO	3.2	x	x	x	-0.3	x
CCC(=O)Nc1ccc2c(c1)OC[C@@H](C)N(C(=O)Cc1cccnc1)C[C@@H](C)[C@H](OC)CN(C)C2=O	9.0	x	x	x	-0.6	x
O=C1Nc2ccccc2Oc2cc([N+](=O)[O-])cc(Oc3ccccc3)c21	x	53.2*	0.9	-0.6	x	-14.2
C/C=C/c1ccc2c(c1)O[C@@H](CN(C)CC1CCOCC1)[C@H](C)CN([C@@H](C)CO)S2(=O)=O	6.4	x	x	x	0.8	x
CCOCCCNc1nc2c(C)cccn2c(=O)c1/C=C1\SC(=S)N(C(C)CC)C1=O (stereo not given)	2.3	602.9*	1.6	-9.4	1.6	5.9
O=C(/C=C/c1ccccc1)CC(=O)c1ccccc1O	x	55.2*	-14.5	-1.8	0.2	17.4
C[C@@H]1CN([C@H](C)CO)C(=O)c2cccc(NC(=O)C3CC3)c2O[C@@H]1CN(C)CC1CCCCC1	-3.9	x	x	x	1.1	x
O=C(C[C@@H]1CC[C@H]2[C@@H](COC[C@@H](O)CN2Cc2ccc3c(c2)OCO3)O1)Nc1ccc(-c2ccccc2)cc1	-1.4	x	x	x	x	x
Cc1cccc(Cn2c(C(=O)OC(C)C)cc3c2ccn3C)c1	-0.6	-6.9	53.7*	0.0	x	7.6
COc1ccc(CCNC(=O)c2ccc(-c3ccc([N+](=O)[O-])cc3)o2)cc1OC	x	59.3*	-0.3	0.0	1.1	27.7
CCC(=O)Nc1cccc(-n2nnnc2SCC(=O)c2ccc(C)c(C)c2)c1	x	-14.1	11.4	10.6*	0.4	12.7
O=C(NCCc1ccc(Cl)cc1)C1CCN(S(=O)(=O)N2CCCC2)CC1	-1.9	-5.6	-1.1	-2.6	x	20.0
COc1ccc(-c2cc(-c3ccccc3)nc(NN)n2)cc1OC	-1.6	14.4	15.6	-1.9	0.1	53.9*
COc1ccccc1/C=C1\SC(=S)N(CCC(=O)NC2=NCCS2)C1=O	x	171.9*	1.0	-2.3	0.8	-8.5
O=C(CSc1ncnc2c1oc1ccccc12)c1cccs1	x	-4.5	2.7	-3.3	x	32.1
O=C(CSc1nnc(CNC(=O)c2ccco2)o1)Nc1ccc(F)cc1F	-2.9	9.4	-4.3	-1.7	0.7	52.1*
O=C(O)c1cc(O)c2c(c1)[C@@H]([C@H]1c3cc(C(=O)O)cc(O)c3C(=O)c3c(O[C@@H]4O[C@H](CO)[C@@H](O)[C@H](O)[C@H]4O)cccc31)c1cccc(OC3O[C@H](CO)[C@@H](O)[C@H](O)[C@H]3O)c1C2=O (stereo not given in full)	1.3	-14.3	-29.1	13.7*	-39.1	x
O=C(c1ccc2c(=O)n(Cc3ccc4c(c3)OCO4)c(=O)[nH]c2c1)N1CCN(c2ccccc2)CC1	0.0	62.2*	-1.7	-4.3	-0.2	23.2
COC(=O)c1ccc(/C=C2\CCn3c2nc2cc(C(=O)O)ccc2c3=O)cc1	x	21.3	5.2	-2.8	x	-9.1
C[C@@H]1CN([C@@H](C)CO)C(=O)Cc2cc(NC(=O)Cn3cnnn3)ccc2O[C@H]1CN(C)C	1.0	x	x	x	-0.3	x
Cc1ccc(C2NC(=O)Cc3ccccc32)cc1 (stereo not given)	x	247.2*	-4.3	-1.6	x	14.5
SMILES	Mtb BioA inh	MazEF act	Yp Topo-I inh	FadD28 FP inh	TcdB GH inh	DUSP3 inh
CCC(=O)Nc1ccc2c(c1)OC[C@@H](C)N(C(=O)NC(C)C)C[C@H](C)[C@@H](OC)CN(C)C2=O	-3.4	x	x	x	8.8	x
CCCC(CCC)c1nnc(NC(=O)c2ccco2)s1	0.4	0.3	1.3	0.5	0.7	59.7*
O=C(O)c1ccccc1NC(=O)N1C[C@H]2C[C@@H](C1)c1cccc(=O)n1C2	-0.1	5.7	-6.3	-1.6	14.7*	-7.9
COc1cc(/C=C2\SC(c3ccc(C)cc3)=NC2=O)cc(OC)c1OC	1.5	101.6*	4.9	-2.0	x	-0.9
Cc1c(Cl)cccc1NS(=O)(=O)c1ccc2c(c1)C1C=CCC1C(c1ccc(C(=O)O)cc1)N2 (stereo not given)	x	-5.9	-1.5	27.7*	x	46.4
CCCCn1nnnc1SCC(=O)c1ccccc1F	x	3.4	-4.4	1.6	0.9	0.9
